Laboratory results published in PubChem BioAssay AID1439 (NMMLSC, 2008).
In all, about 220,000 compounds went through this assay and about 770 (0.35%) were called active. Inconclusive results (about 15%) are left out. Shown is part of a subset that was picked to be rich in actives. Values without a mark were called inactive. No stated cut-off is given here; in the data, active means binding response below about 49% or above about 150%; inconclusive means no clear call, values can overlap the other calls; inactive means in between.

biological target: Guanine nucleotide-binding protein G(o) subunit alpha (Homo sapiens) (UniProt P09471); experiment: compounds changing RGS7 association with Galphao – biochemical, multiplexed bead flow cytometry, primary screen (AID 1439); settings: at 10 µM, actives lie on both sides;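 further: fluorescent Galphao held in activated GDP-AlF4 state binding bead-coupled RGS7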
Sequence (P09471 whole entry, looked up): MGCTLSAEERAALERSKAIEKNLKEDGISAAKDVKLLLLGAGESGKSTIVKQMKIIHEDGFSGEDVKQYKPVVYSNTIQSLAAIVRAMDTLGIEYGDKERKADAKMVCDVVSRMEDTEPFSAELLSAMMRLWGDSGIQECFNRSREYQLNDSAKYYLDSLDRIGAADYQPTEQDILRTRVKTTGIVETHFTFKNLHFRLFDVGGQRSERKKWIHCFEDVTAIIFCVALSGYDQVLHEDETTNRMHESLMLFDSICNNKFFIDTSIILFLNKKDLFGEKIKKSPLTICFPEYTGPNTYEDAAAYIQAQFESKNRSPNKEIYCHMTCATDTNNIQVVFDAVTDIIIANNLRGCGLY

Compound	binding response (% of control)
CC(=O)Nc1ccc(/C=N/NC(=O)c2cccs2)cc1	99.9%
COc1ccc2oc(=O)c(C(=O)N3CCCC3)cc2c1	101%
CC(=O)Nc1ccc(NC(=O)COc2ccccc2C(=O)Nc2cccc(Cl)c2Cl)cc1	94.1%
O=C(CSc1nnc(-c2cccs2)n1Cc1ccccc1)N1CCc2ccccc2C1	102%
CCn1ccnc1CN(C)Cc1nc(-c2ccc3c(c2)OCO3)no1	96.5%
CCn1cc(C(=O)NCCCN2CCCCCC2)c(=O)c2cc(S(=O)(=O)N3CCc4ccccc4C3)ccc21	103%
CCOc1ccccc1NC(=O)CCN1CCN(S(=O)(=O)c2ccc(OC)cc2)CC1	100%
O=C(C1CCN(C2CCN(Cc3ccc4cc(F)ccc4n3)CC2)CC1)N1CCCC1	106%
CCOC(=O)C1=NOC(Cn2cc(C(C)=O)c(=O)[nH]c2=O)C1 (configuration not stated)	100%
Cc1cc(C)cc(N(CC(=O)Nc2c(C)n(C)n(-c3ccccc3)c2=O)S(C)(=O)=O)c1	-21.3% [inhibitor] (active)
COC(=O)C1=C(C)N(c2ccc(C)cc2)/C(=C/c2ccc(O)cc2)C1=O	104%
C/C(=N\NC(=O)c1cccc(N2CCCC2=O)c1)c1ccc(N)cc1	102%
NC(=O)c1ccc(CN2CCC(Cc3ccccc3)CC2)cc1	99.1%
CCCCOC(=O)Cn1c(=O)n(CC(=O)OCCCC)c2cc(C)ccc21	103%
CC1=CC=CN2C1=NC(=O)CC2(C)C(=O)N(CC(=O)NC1CCCC1)c1ccccc1C (configuration not stated)	104%
CCN(CC)S(=O)(=O)c1ccc(N2CCCC2)c(NS(=O)(=O)c2cccs2)c1	103%
CCCCCCCNc1nc(Cl)nc(NCCO)n1	93.6%
CN1CCN(S(=O)(=O)c2ccc(N3CCN(S(=O)(=O)c4cccs4)CC3)nc2)CC1	95.4%
COc1cc(OC)cc(C(=O)NCCSCc2ccco2)c1	98.2%
Cc1cccc(C)c1NC(=O)Nc1ccccc1-n1ccnc1	99.6%
Cc1ccc(CN2CCN(Cc3ccccc3-c3ccco3)CC2CCO)o1 (configuration not stated)	90.6%
O=C(Nc1ccccc1)c1cccnc1Nc1ccccc1	99.9%
Cc1ccc(Cn2ccc(NC(=O)c3cc(C(C)C)on3)n2)cc1	43.9% [inhibitor] (active)
NS(=O)(=O)c1ccc(NC(=S)NNC(=O)c2cccs2)cc1	109%

Compound	binding response (% of control)
CN1CCN(C(CNS(=O)(=O)c2cccs2)c2cccnc2)CC1 (configuration not stated)	-9.98% [inhibitor] (active)
Cc1ccccc1CS(=O)(=O)CC1(O)CCN(C(=O)c2cccc(C(F)(F)F)c2)CC1	157% (active)
CN1CCN(Cc2c(O)ccc3c2oc(=O)c2ccccc23)CC1	99.2%
Cc1c(CN2CCCC(C(=O)c3cccc(Cl)c3)C2)c(=O)n(-c2ccccc2)n1C (configuration not stated)	230% (active)
COc1ccc(C(=O)COC(=O)c2ccc3ccccc3n2)cc1	39% [inhibitor] (active)
Cc1c(C(=O)Nc2ccccc2)sc2nc3n(c(=O)c12)CCCCC3	94.2%
S=C(Nc1cccc(Br)c1)N1CCn2cccc2C1c1cccnc1 (configuration not stated)	102%
CN1C(=O)/C(=C/c2ccc(C(=O)NC3CCCC3)cc2)Oc2ccccc21	98.8%
COc1ccc(Br)cc1/C=N/NC(=O)c1cccc(S(=O)(=O)N2CCOCC2)c1	112%
Cc1c(-c2cccc(Cl)c2)nc2ccccc2c1C(=O)OCC(=O)N(C)C1CCS(=O)(=O)C1 (configuration not stated)	97%
Cc1ccc(NC(=O)c2cccnc2C(=O)Nc2ccc(C)cc2)cc1	106%
N#C/C(C(=S)Nc1ccccc1)=C1/NN=C(N2CCOCC2)N1c1ccccc1	97.6%
CC(C)C(O)C1CCN(Cc2nc(Cc3ccccc3Cl)no2)CC1 (configuration not stated)	101%
CC(C)CC(=O)N1CCC(O)(CS(=O)(=O)Cc2ccccc2)CC1	103%
O=S(=O)(c1ccc(-c2ccccc2)cc1)N1CCCC1	106%
CCN(CC)CCOc1ccc2c(c1)C(=NNC(=O)c1ccccn1)c1cc(OCCN(CC)CC)ccc1-2	216% (active)
COc1ccc(/C(O)=C2\C(=O)C(=O)N(Cc3ccco3)C2c2ccc(OC)cc2OC)cc1 (configuration not stated)	98.7%
CCC(=O)NC(=S)Nc1ccc(NC(=O)c2ccco2)c(Cl)c1	102%
COc1cc(OC)nc(NC(=O)CCl)n1	100%
O=S1(=O)CCC(NC(=S)SCc2ccccc2Br)C1 (configuration not stated)	97.5%
O=S(=O)(c1ccccc1)N(CC(O)CN1CCCCC1)c1ccccc1 (configuration not stated)	110%
COCCn1c(C)cc(C(=O)COC(=O)/C=C/c2cccc(OC)c2)c1C	92.8%
O=C(CCN1CCN(C/C=C/c2ccccc2)CC1)Nc1cccc(F)c1	101%
